The supplement of paper PMC3545927
Some of the results follow. No count for the full screen is at hand.

Biological target: furin, P09958
Experiment: furin cleavage Z-score vs untreated control; higher = more cleavage, active = 3.5 or more, inactive = 1 or less, 8 variable residues between constant flanks
How it was run: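 Reactions of 0.01 ml ran for 7.5, 15 or 30 min in 50 mM HEPES pH 7.5 with CaCl2 and NaCl, at 1:10 enzyme:substrate. In them, purified furin acted on bead-held 8-mer peptides fused to a cDNA oligonucleotide. The cleavage Z-score was obtained by lowess-adjusting log sequencing counts of released DNA against furin-free reactions and scaling by median absolute deviation.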

Chain of furin, P09958 (P09958 whole entry): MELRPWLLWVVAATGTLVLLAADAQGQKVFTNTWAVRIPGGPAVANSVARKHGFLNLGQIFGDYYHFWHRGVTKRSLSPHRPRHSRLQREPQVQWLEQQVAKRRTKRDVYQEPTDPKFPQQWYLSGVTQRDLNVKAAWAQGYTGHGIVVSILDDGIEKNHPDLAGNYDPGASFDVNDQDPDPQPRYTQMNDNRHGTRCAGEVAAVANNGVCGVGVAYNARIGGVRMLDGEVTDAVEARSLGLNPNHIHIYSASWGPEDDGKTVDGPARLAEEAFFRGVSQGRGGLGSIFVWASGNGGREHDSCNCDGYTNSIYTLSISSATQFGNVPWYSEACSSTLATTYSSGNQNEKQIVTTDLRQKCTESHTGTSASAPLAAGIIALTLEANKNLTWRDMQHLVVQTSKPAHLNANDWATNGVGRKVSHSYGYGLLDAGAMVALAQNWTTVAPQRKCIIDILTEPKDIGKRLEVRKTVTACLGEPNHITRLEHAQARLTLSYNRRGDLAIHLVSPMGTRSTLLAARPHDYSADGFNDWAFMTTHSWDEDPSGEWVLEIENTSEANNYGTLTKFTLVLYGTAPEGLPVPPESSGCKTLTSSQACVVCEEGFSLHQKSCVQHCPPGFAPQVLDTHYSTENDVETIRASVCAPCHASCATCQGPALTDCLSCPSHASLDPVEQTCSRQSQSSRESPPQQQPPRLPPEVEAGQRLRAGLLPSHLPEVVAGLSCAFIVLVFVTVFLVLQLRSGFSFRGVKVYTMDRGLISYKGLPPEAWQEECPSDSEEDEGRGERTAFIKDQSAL

## CAQKLPINALAGNASASA [HC1380]
7.5 min
  furin cleavage Z-score: 0.17 (inactive)
15 min
  furin cleavage Z-score: -0.107 (inactive)
30 min
  furin cleavage Z-score: -0.819 (inactive)

## CAGDFHYVTGAGNASASA [HC1209]
7.5 min
  furin cleavage Z-score: -0.771 (inactive)
15 min
  furin cleavage Z-score: -0.551 (inactive)
30 min
  furin cleavage Z-score: -1.55 (inactive)

## CATTPPSGSWAGNASASA [HC60]
7.5 min
  furin cleavage Z-score: -1.04 (inactive)
15 min
  furin cleavage Z-score: -0.299 (inactive)
30 min
  furin cleavage Z-score: -0.554 (inactive)

## CASYANGSGPAGNASASA [HC397]
7.5 min
  furin cleavage Z-score: 0.376 (inactive)
15 min
  furin cleavage Z-score: -1.07 (inactive)
30 min
  furin cleavage Z-score: 0.0876 (inactive)

## CADKEVVTSTAGNASASA [HC2294]
7.5 min
  furin cleavage Z-score: -0.414 (inactive)
15 min
  furin cleavage Z-score: -0.137 (inactive)
30 min
  furin cleavage Z-score: -0.18 (inactive)

## CAALKRSKRRAGNASASA [FS-1445]
7.5 min
  furin cleavage Z-score: 11.5 (active)
15 min
  furin cleavage Z-score: 10.6 (active)
30 min
  furin cleavage Z-score: 8.09 (active)

## CAIRQVGDFHAGNASASA [HC1207]
7.5 min
  furin cleavage Z-score: -0.371 (inactive)
15 min
  furin cleavage Z-score: -0.615 (inactive)
30 min
  furin cleavage Z-score: -1.78 (inactive)

## CAGENCGYRRAGNASASA [HC1506]
7.5 min
  furin cleavage Z-score: -0.528 (inactive)
15 min
  furin cleavage Z-score: -0.187 (inactive)
30 min
  furin cleavage Z-score: -0.341 (inactive)

## CAALKRPVEQAGNASASA [FS-2858]
7.5 min
  furin cleavage Z-score: -1.15 (inactive)
15 min
  furin cleavage Z-score: -0.538 (inactive)
30 min
  furin cleavage Z-score: -0.285 (inactive)

## CAAEVRSKRRAGNASASA [FS-3]
7.5 min
  furin cleavage Z-score: 4.87 (active)
15 min
  furin cleavage Z-score: 4.38 (active)
30 min
  furin cleavage Z-score: 5.1 (active)

## CAIRSRVLREAGNASASA [FS-804]
7.5 min
  furin cleavage Z-score: 12.6 (active)
15 min
  furin cleavage Z-score: 10.5 (active)
30 min
  furin cleavage Z-score: 8.33 (active)

## CAIRSALKRPAGNASASA [FS-444]
7.5 min
  furin cleavage Z-score: 0.37 (inactive)
15 min
  furin cleavage Z-score: -0.823 (inactive)
30 min
  furin cleavage Z-score: -0.407 (inactive)

## CAPLRRSKRRAGNASASA [FS-1148]
7.5 min
  furin cleavage Z-score: 9.4 (active)
15 min
  furin cleavage Z-score: 9.64 (active)
30 min
  furin cleavage Z-score: 8.71 (active)

## CAAERRSVIRAGNASASA [FS-1666]
7.5 min
  furin cleavage Z-score: -0.389 (inactive)
15 min
  furin cleavage Z-score: -2.19 (inactive)
30 min
  furin cleavage Z-score: -0.341 (inactive)

## CAEVVPSTWVAGNASASA [HC140]
7.5 min
  furin cleavage Z-score: -0.678 (inactive)
15 min
  furin cleavage Z-score: -0.107 (inactive)
30 min
  furin cleavage Z-score: 0.5 (inactive)

## CAESAGVQEDAGNASASA [HC1533]
7.5 min
  furin cleavage Z-score: -0.496 (inactive)
15 min
  furin cleavage Z-score: -1.46 (inactive)
30 min
  furin cleavage Z-score: -0.975 (inactive)

## CAQLFTFSPRAGNASASA [HC305]
7.5 min
  furin cleavage Z-score: -0.105 (inactive)
15 min
  furin cleavage Z-score: -0.574 (inactive)
30 min
  furin cleavage Z-score: 0.219 (inactive)

## CASIFLLALLAGNASASA [HC248]
7.5 min
  furin cleavage Z-score: -0.433 (inactive)
15 min
  furin cleavage Z-score: -0.299 (inactive)
30 min
  furin cleavage Z-score: -0.909 (inactive)

## CAGNWFGCTWAGNASASA [HC434]
7.5 min
  furin cleavage Z-score: 2
15 min
  furin cleavage Z-score: 1.1
30 min
  furin cleavage Z-score: -0.112 (inactive)

## CARAHRSVLAAGNASASA [FS-1943]
7.5 min
  furin cleavage Z-score: -0.832 (inactive)
15 min
  furin cleavage Z-score: -0.15 (inactive)
30 min
  furin cleavage Z-score: 2.24

## CAAVTHINSVAGNASASA [HC1428]
7.5 min
  furin cleavage Z-score: -1.27 (inactive)
15 min
  furin cleavage Z-score: -0.864 (inactive)
30 min
  furin cleavage Z-score: -0.253 (inactive)

## CATRARSLRFAGNASASA [FS-1099]
7.5 min
  furin cleavage Z-score: -0.222 (inactive)
15 min
  furin cleavage Z-score: 2.2
30 min
  furin cleavage Z-score: 1.03

## CANRKRSKRRAGNASASA [FS-1240]
7.5 min
  furin cleavage Z-score: 10.6 (active)
15 min
  furin cleavage Z-score: 10.8 (active)
30 min
  furin cleavage Z-score: 8.12 (active)

## CANRKRNKKQAGNASASA [FS-1239]
7.5 min
  furin cleavage Z-score: 0.136 (inactive)
15 min
  furin cleavage Z-score: 0.864 (inactive)
30 min
  furin cleavage Z-score: 2.02

## CATCSRHKRRAGNASASA [FS-96]
7.5 min
  furin cleavage Z-score: 4.62 (active)
15 min
  furin cleavage Z-score: 7.75 (active)
30 min
  furin cleavage Z-score: 7.17 (active)

## CASRKRSFFRAGNASASA [FS-3137]
7.5 min
  furin cleavage Z-score: -0.305 (inactive)
15 min
  furin cleavage Z-score: 2.22
30 min
  furin cleavage Z-score: 0.35 (inactive)

## CAFRSRSKRRAGNASASA [FS-773]
7.5 min
  furin cleavage Z-score: 8.16 (active)
15 min
  furin cleavage Z-score: 8.31 (active)
30 min
  furin cleavage Z-score: 7.71 (active)

## CAFRSRSLREAGNASASA [FS-774]
7.5 min
  furin cleavage Z-score: 5.16 (active)
15 min
  furin cleavage Z-score: 6.5 (active)
30 min
  furin cleavage Z-score: 6.69 (active)
